# Most compounds without a hit are left out; they make up all but 9.5% or so of the library.
# Tau fibril FP: qHTS for Inhibitors of Tau Fibril Formation, Fluorescence Polarization; Microtubule-associated protein tau (Homo sapiens), P10636; K18 P301L tau heparin fibrillization, Alexa594 FP, 6 h; Potency, µM (series often up to 57.7 µM), without a hit: at the top dose activity, negative = inhibition, most hits filed as inhibitors; actives 0.39% (n = 280,000); further: nearly all actives have a fitted effect of over 55% in size
# Target sequence (P10636 561-689 P618L limits assumed): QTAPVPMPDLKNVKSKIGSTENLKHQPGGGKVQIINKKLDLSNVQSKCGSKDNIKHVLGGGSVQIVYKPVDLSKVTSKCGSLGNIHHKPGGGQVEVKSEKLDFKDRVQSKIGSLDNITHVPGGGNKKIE
#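 Human tau K18 […] P301L fragment, 15 uM unlabeled plus 0.24 uM Alexa 594-labeled tau (final), with compound and 20 uM heparin in 100 mM sodium acetate pH 7; 6 hr at 37 C, then Alexa 594 FP read.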
# Tau fluor cs: Counterscreen qHTS for Inhibitors of Tau Fibril Formation, Fluorescence Polarization; tau K18 P301L Alexa594 fluorescence, heparin fibrillization; Potency, µM (titrated, usually from 57.7 µM), without a hit: at the highest dose activity change, negative = decrease; actives 0.93% (n = 280,000); AID 1463, 2008; further: nearly all actives have a fitted effect of over 55% in size
#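 Human tau K18 P301L (15 uM unlabeled, 0.24 uM Alexa 594-labeled) in 100 mM sodium acetate pH 7 with 20 uM heparin, 6 hr at 37 C. ThT 30 uM added, 1 hr ambient; Alexa 594 FP and total fluorescence read at 555/632 nm.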
# NPSR antagonist: qHTS Assay for Antagonists of the Neuropeptide S Receptor: cAMP Signal Transduction; Potency, µM (titrated, usually from 38.3 µM), inactives show at the highest dose activity change, negative = inhibition, most hits filed as inhibitors; actives 1% (n = 220,000); AID 1461, 2008; CHO-NPSR cells, cAMP TR-FRET, antagonist mode; Q6W5P4; further: nearly all actives have a fitted effect of over 50% in size
# ALDH1A1 block: qHTS Assay for Inhibitors of Aldehyde Dehydrogenase 1 (ALDH1A1); Purified ALDH1A1, NADH fluorescence, propionaldehyde substrate; Potency, µM (doses to about 75.3 µM), without a hit: at the highest dose activity, negative = inhibition, actives largely listed as inhibitors; actives 7.3% (n = 220,000); Aldehyde dehydrogenase 1A1 (Homo sapiens), P00352; active means well fitted inhibition curve with a large enough effect, not every such curve was filed as active; inconclusive means small, poorly fitted or top-dose-only effect, or another doubt; inactive means no such curve, though single readings can be large or run the other way;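 further: plate controls were no enzyme wells and a reference inhibitor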
# Target sequence (P00352 whole entry, looked up): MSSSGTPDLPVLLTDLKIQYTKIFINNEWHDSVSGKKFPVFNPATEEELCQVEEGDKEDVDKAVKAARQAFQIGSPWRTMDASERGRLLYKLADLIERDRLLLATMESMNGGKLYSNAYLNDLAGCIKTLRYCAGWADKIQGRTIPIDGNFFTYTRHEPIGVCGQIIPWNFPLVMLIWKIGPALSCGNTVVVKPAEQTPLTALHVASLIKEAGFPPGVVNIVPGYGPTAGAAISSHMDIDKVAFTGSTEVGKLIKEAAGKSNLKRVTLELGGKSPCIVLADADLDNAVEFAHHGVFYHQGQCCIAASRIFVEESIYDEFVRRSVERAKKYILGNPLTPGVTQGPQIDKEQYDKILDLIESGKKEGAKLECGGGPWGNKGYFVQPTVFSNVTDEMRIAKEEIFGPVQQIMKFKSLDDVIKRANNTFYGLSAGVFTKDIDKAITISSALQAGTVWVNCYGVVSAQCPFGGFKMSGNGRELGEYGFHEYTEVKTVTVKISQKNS
# HPGD block: qHTS Assay for Inhibitors of HPGD (15-Hydroxyprostaglandin Dehydrogenase); 15-hydroxyprostaglandin dehydrogenase [NAD(+)] (Homo sapiens), P15428; purified HPGD, NADH fluorescence kinetic, PGE2 substrate; Potency, µM, without a hit: top-dose activity change, negative = inhibition, hits mostly inhibitors; actives 4.3% (n = 150,000); AID 894, 2007; active means well fitted inhibition curve with a large enough effect, not every such curve was filed as active; inconclusive means small, poorly fitted or top-dose-only effect, or another doubt; inactive means no such curve, though single readings can be large or run the other way
#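 NADH formation kinetics: reaction with 30 uM PGE2 and 1 mM NAD+ (final), 20 nM enzyme, Tris-HCl pH 8 with Tween 20, after 15 min compound preincubation at room temperature. Fluorescence change, last versus first of five reads.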
# Tau fibril ThT: qHTS for Inhibitors of Tau Fibril Formation, Thioflavin T Binding | Potency, µM (doses to about 57.4 µM), without a hit: at the highest dose activity, negative = inhibition, usual class: inhibitors | actives 2.1% (n = 270,000) | Microtubule-associated protein tau (Homo sapiens), P10636 | recombinant tau K18 P301L, heparin-induced fibrillization, ThT fluorescence; further: nearly all actives have a fitted effect of over 55% in size
#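 Fibril formation assay: tau K18 P301L at 15 uM with trace Alexa 594 label, heparin inducer 20 uM, pH 7 sodium acetate buffer, 37 C for 6 hr; endpoint ThT signal.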
# Starred values were filed as active, the others as inactive; ? = inconclusive; · = no result given; [ ] = remark or other dose. Unless noted, the call rests on the fitted dose curve; in most records, active means well fitted curve in the direction sought with a large enough effect; inconclusive means small, poorly fitted or top-dose-only effect, or another doubt; inactive means no such curve, though single readings can be large; an effect the other way counts as inactive or inconclusive. Unless noted, on the % scale 0 is the no-effect control and ±100 the full control effect; potency means the concentration at half of the fitted maximal effect.
SMILES,Tau fibril FP,Tau fluor cs,NPSR antagonist,ALDH1A1 block,HPGD block,Tau fibril ThT
COCC(=O)N1CCC2(CCCN(C(=O)Nc3cccc(F)c3)C2)CC1,·,·,·,7%,-2%,·
Cc1ccc(NC(=O)CCCc2nc3ccccc3s2)c(O)c1,10%,-17%,-1%,-1%,·,?
C=CC[C@](C)(O)c1ccccc1,4%,-10%,·,1%,-2%,-8%
CCN(CC)S(=O)(=O)c1cccc(NC(=O)COC(=O)/C=C/c2ccco2)c1,5%,-20%,-5%,25µM*,-13%,-7%
Cc1ccc(S(=O)(=O)/C(C#N)=C/c2c(N3CCOCC3)nc3ccccn3c2=O)cc1,-8%,-18%,-15%[46.1 µM],2%,16µM*,-8%
CC1C(=O)N2CCCc3cc(S(=O)(=O)Nc4ccc(Br)cc4F)cc1c32 (stereo not given),8%,-2%,·,·,·,-3%
COc1cccc(Cn2c(=O)n(-c3cccc(Cl)c3)c(=O)c3c4c(sc32)CN(C(C)=O)CC4)c1,9%,-4%,·,·,·,-10%
CCOC(=O)CC(CC(C)=O)C(=O)OCC (stereo not given),2%,-3%,·,10%,-11%,-2%
Cc1cccc2c1NC(=O)/C2=C\C(=O)c1cccs1,6%,-26%,-23%[46.1 µM],?,-5%,22µM*
O=C(N=C1N=C2C=CC(Br)=CN2Cc2ccccc21)c1ccc([N+](=O)[O-])cc1[N+](=O)[O-],8%,?,8%[7.67 µM],·,·,?
O=C(NNc1cccc(Cl)n1)Nc1ccccc1,-3%,-7%,-4%[46.1 µM],?,-12%,-11%
O=C(c1ccco1)c1nnn(Cc2ccccc2)c1-c1ccccc1,-2%,0%,-23%[46.1 µM],11µM*,-11%,-3%
O=C(NC(=S)Nc1cc(Cl)ccc1O)c1cccc(Br)c1,4%,?,34%,9.5µM*,·,?
O=c1[nH]c(SCc2cccc([N+](=O)[O-])c2)nc2[nH]ncc12,-3%,2%,0%,-3%,·,-1%
CCCCC[C@H](O)/C=C/C=C\C/C=C\CCCCCCC(=O)O,-4%,-6%,·,1%,-5%,-8%
c1ccc(NC2=Nc3cccc4cccc2c34)cc1,13%,?,-23%,-1%,·,?
Cn1nc([N+](=O)[O-])c(C(C#N)c2ccccn2)c(Cl)c1=O (stereo not given),?,13µM*[quencher],-51%,-11%,·,8.9µM*
Cc1nn(-c2cccc(Cl)c2)c2c1C(c1ccncc1)C(C#N)=C(N)O2 (stereo not given),-4%,?,?,10µM*,-12%,?
CCN(CC)c1ccc(C=C2C(=O)OC3(CCCC3)OC2=O)cc1,9%,-5%,?,0.71µM*,?,-17%
CC(C)C[C@@H](CC(=O)N[C@H](CC(=O)N[C@@H]1CCCC[C@H]1C(=O)N[C@H](CC(=O)N[C@@H](CCC(=O)O)CC(=O)O)CC(C)C)C(C)C)NC(=O)[C@@H]1CCCC[C@H]1N,-10%,-8%,·,?,-3%,-8%
CCOC(=O)c1c(-c2ccccc2)csc1NC(=O)c1nc(S(=O)(=O)CC)ncc1Cl,?,?,·,·,·,13µM*
Cc1ccc2c(c1)NC(=O)C(CC(=O)Nc1ccccc1Cl)O2 (stereo not given),0%,-6%,·,·,·,-2%
CCCN1C(=O)C(NC(=O)c2ccccc2OC)(C(F)(F)F)C(C(=O)OC)=C1C (stereo not given),-2%,-12%,·,·,·,6%
C/C(CC(=O)NCc1ccco1)=N\NC(=O)Cc1cccc2ccccc12,3%,-3%,0%[46.1 µM],13µM*,-11%,-12%
O=C(c1nn2c(C(F)(F)F)cc(-c3cccs3)nc2c1Br)N1CCCc2ccccc21,7%,-8%,-27%,-3%,-11%,-6%
SMILES,Tau fibril FP,Tau fluor cs,NPSR antagonist,ALDH1A1 block,HPGD block,Tau fibril ThT
Cc1cccc(CSc2nc3c(c(-c4cccs4)c2C#N)CN(C)CC3)c1,-4%,25µM*[quencher],-37%,?,-5%,16µM*
COc1ccc(OC)c(NC(=O)c2cc(S(=O)(=O)NCc3ccco3)ccc2F)c1,-4%,?,?,22µM*,?,?
O=C(CCc1ccccc1)NCCSCc1c(F)cccc1Cl,11%,-3%,-7%,-5%,5µM*,-3%
O=C(/C=C/c1ccc(O)cc1)c1ccccc1O,5%,?,·,20µM*,?,18µM*
COC(=O)C1=C(C(=O)OC)[C@@H]2Nc3ccccc3[C@@]23C[C@@H](C(=O)OC)N(S(=O)(=O)c2c(C)noc2C)C3=N1,3%[11.6 µM],-4%[11.6 µM],·,?,0%,1%[11.5 µM]
CCCOc1ccc(CN2C(=O)C(=O)c3cccc(C)c32)cc1,-3%,-26%,·,·,·,18µM*
CCc1ccc(C(=O)NCC2COc3ccccc3O2)o1 (stereo not given),-3%,-1%,-19%[46.1 µM],-10%,18µM*,-9%
COC(=O)c1ccc(/C=C/c2ccc3cccc(OC)c3n2)cc1,-2%,-9%,-22%,?,?,?
COc1ccc(-n2c(-c3ccccc3F)nc3c(cnn3-c3ccc(C)cc3)c2=O)cc1,3%,-16%,·,·,·,-4%
COCCNC(=S)N/N=C/c1ccc(OCc2ccc(C(=O)OC)cc2)c(OC)c1,0%,0%,0%,1%,-22%,-4%
Cc1ccsc1/C=N/NC(=O)c1ccc2nc[nH]c2c1,3%,7%,-21%,?,-20%,-14%
Cc1ccc(O)c(C(=O)/C=C/c2ccc3c(c2)OCCO3)c1,20%,-9%,-4%,-1%,·,16µM*
CCn1cc(Br)c(C(=O)NN)n1,-2%,3%,1%[46.1 µM],25µM*,-12%,-13%
COc1ccc(NCC(=O)N/N=C/c2c(C)nn(Cc3ccccc3)c2Cl)cc1,8%,?,0%,16µM*,?,?
CCc1ccc[n+](-c2[nH]c(=O)sc2/C=N/NC([S-])=Nc2ccccc2)c1,?,-25%,1%[46.1 µM],14µM*,·,25µM*
COc1ccc(CN2C(=O)CS(=O)CC2=O)cc1OC,2%,-6%,2%[46.1 µM],8.9µM*,-12%,-13%
CCCCCC(=O)Nc1nc(C)c(-c2csc(Nc3ccc(Cl)cc3)n2)s1,8%,10µM*[quencher],-25%[46.1 µM],?,-23%,11µM*

# Source: PubChem BioAssay (National Center for Advancing Translational Sciences (NCATS))
